Results reported in PubChem BioAssay (NCI).
About 83,000 compounds went through this panel and 20% of them were active in at least one assay; those are over-represented in the sample as a whole.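 Growth was measured after 48 h exposure to one concentration of compound in 96-well plates. Values under 10 count as active.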 The source made the active and inactive calls.

Columns and labels:
Assay in all cases: NCI-60 one-dose screen, 48 h (100 = growth as untreated, 0 = no growth, -100 = all killed)
Conditions in all cases: 10 µM
SK-MEL-2 melanoma = test system: SK-MEL-2 melanoma
EKVX NSCLC = test system: EKVX NSCLC
UO-31 renal = test system: UO-31 renal
TK-10 renal = test system: TK-10 renal
ACHN renal = test system: ACHN renal
CAKI-1 renal = test system: CAKI-1 renal
A498 renal = test system: A498 renal
CCRF-CEM leukemia = test system: CCRF-CEM leukemia
MOLT-4 leukemia = test system: MOLT-4 leukemia
SR leukemia = test system: SR leukemia
RPMI-8226 leukemia = test system: RPMI-8226 leukemia
OVCAR-8 ovarian = test system: OVCAR-8 ovarian
OVCAR-5 ovarian = test system: OVCAR-5 ovarian
OVCAR-4 ovarian = test system: OVCAR-4 ovarian
SK-OV-3 ovarian = test system: SK-OV-3 ovarian
IGROV1 ovarian = test system: IGROV1 ovarian
OVCAR-3 ovarian = test system: OVCAR-3 ovarian
HS 578T breast = test system: HS 578T breast
NCI/ADR-RES ovarian = test system: NCI/ADR-RES ovarian

Measured: growth

CCOC(=O)Nc1ccc2c(c1)C(=O)N(CC)c1ccccc1O2
active: A498 renal -4.82% | SR leukemia 8.37% | OVCAR-8 ovarian 7.22% | OVCAR-3 ovarian -7.48% | NCI/ADR-RES ovarian 8.14%
inactive: SK-MEL-2 melanoma 14.6% | EKVX NSCLC 32.8% | UO-31 renal 53.7% | TK-10 renal 74.8% | ACHN renal 35.6% | CAKI-1 renal 31.1% | CCRF-CEM leukemia 13.5% | MOLT-4 leukemia 14.5% | RPMI-8226 leukemia 12.4% | OVCAR-5 ovarian 74% | OVCAR-4 ovarian 43.7% | SK-OV-3 ovarian 23.2% | IGROV1 ovarian 32.1% | HS 578T breast 46%

CNC(=S)Sc1ccc([N+](=O)[O-])cc1[N+](=O)[O-]
inactive: SK-MEL-2 melanoma 90.7% | EKVX NSCLC 72.1% | UO-31 renal 60.2% | TK-10 renal 84.3% | ACHN renal 37.3% | CAKI-1 renal 27% | A498 renal 80.6% | CCRF-CEM leukemia 12.7% | MOLT-4 leukemia 43.7% | SR leukemia 17.3% | RPMI-8226 leukemia 13.7% | OVCAR-8 ovarian 81.3% | OVCAR-5 ovarian 93.7% | OVCAR-4 ovarian 77.1% | SK-OV-3 ovarian 80.2% | IGROV1 ovarian 104% | OVCAR-3 ovarian 36.3% | HS 578T breast 88.2% | NCI/ADR-RES ovarian 92.5%

COc1ccc(COC(=O)CC(C)C)cc1
inactive: SK-MEL-2 melanoma 101% | EKVX NSCLC 101% | UO-31 renal 93.5% | TK-10 renal 90.6% | ACHN renal 105% | CAKI-1 renal 98.7% | A498 renal 117% | CCRF-CEM leukemia 102% | MOLT-4 leukemia 98.8% | SR leukemia 97.1% | RPMI-8226 leukemia 103% | OVCAR-8 ovarian 96.1% | OVCAR-5 ovarian 100% | OVCAR-4 ovarian 109% | SK-OV-3 ovarian 102% | IGROV1 ovarian 106% | OVCAR-3 ovarian 105% | HS 578T breast 104% | NCI/ADR-RES ovarian 98.8%

C[N+]1=C(/C=C/c2ccc(I)cc2)C(C)(C)c2ccccc21
active: CCRF-CEM leukemia 2.26% | MOLT-4 leukemia 8.77% | SR leukemia -8.97%
inactive: SK-MEL-2 melanoma 95.6% | EKVX NSCLC 91.5% | UO-31 renal 83.5% | TK-10 renal 89.2% | ACHN renal 94.7% | CAKI-1 renal 94.4% | A498 renal 104% | RPMI-8226 leukemia 71.8% | OVCAR-8 ovarian 67.5% | OVCAR-5 ovarian 90.1% | OVCAR-4 ovarian 109% | SK-OV-3 ovarian 107% | IGROV1 ovarian 92.3% | OVCAR-3 ovarian 34.4% | HS 578T breast 101% | NCI/ADR-RES ovarian 101%

c1ccc(C2CCCCC2)c(OCCCCCN2CCNCC2)c1
inactive: SK-MEL-2 melanoma 82% | EKVX NSCLC 67.4% | UO-31 renal 66.6% | TK-10 renal 83.2% | ACHN renal 53.3% | CAKI-1 renal 66.2% | A498 renal 52.4% | CCRF-CEM leukemia 27.1% | MOLT-4 leukemia 33.5% | OVCAR-8 ovarian 83.2% | OVCAR-5 ovarian 93.8% | OVCAR-4 ovarian 68.5% | SK-OV-3 ovarian 94.9% | IGROV1 ovarian 56.7% | OVCAR-3 ovarian 76.9% | HS 578T breast 76% | NCI/ADR-RES ovarian 70%
active: SR leukemia -32.9% | RPMI-8226 leukemia -14.6%

O=C(O)CNS(=O)(=O)c1ccc(OCCOc2ccc(S(=O)(=O)NCC(=O)O)cc2)cc1
inactive: SK-MEL-2 melanoma 98.5% | EKVX NSCLC 102% | UO-31 renal 85.7% | TK-10 renal 92.7% | ACHN renal 102% | CAKI-1 renal 99.5% | A498 renal 96.4% | CCRF-CEM leukemia 112% | MOLT-4 leukemia 106% | SR leukemia 103% | RPMI-8226 leukemia 109% | OVCAR-8 ovarian 102% | OVCAR-5 ovarian 104% | OVCAR-4 ovarian 115% | SK-OV-3 ovarian 103% | IGROV1 ovarian 106% | OVCAR-3 ovarian 103% | HS 578T breast 99.4% | NCI/ADR-RES ovarian 103%

COCCOC(=O)NC(=O)Nc1ccc(/C(=N/O)c2ccc(Cl)cc2)cc1
active: A498 renal -14.2% | CCRF-CEM leukemia 8.24% | MOLT-4 leukemia 9.91% | SR leukemia 8.7% | OVCAR-8 ovarian 4.12% | SK-OV-3 ovarian 4.2% | OVCAR-3 ovarian 0.755% | NCI/ADR-RES ovarian -3.69%
inactive: SK-MEL-2 melanoma 18.7% | EKVX NSCLC 29.6% | UO-31 renal 36.8% | TK-10 renal 62.6% | ACHN renal 39% | CAKI-1 renal 30.6% | RPMI-8226 leukemia 22.3% | OVCAR-5 ovarian 47.1% | OVCAR-4 ovarian 43.7% | IGROV1 ovarian 30.9% | HS 578T breast 34.4%

Cc1ccc2c3c(cccc13)-c1ccccc1C2=O
inactive: SK-MEL-2 melanoma 97.2% | EKVX NSCLC 67.8% | UO-31 renal 75.2% | TK-10 renal 94% | ACHN renal 96.8% | CAKI-1 renal 89% | A498 renal 78.2% | CCRF-CEM leukemia 83.5% | MOLT-4 leukemia 87.4% | SR leukemia 94.1% | RPMI-8226 leukemia 97.8% | OVCAR-8 ovarian 94.2% | OVCAR-5 ovarian 113% | OVCAR-4 ovarian 105% | SK-OV-3 ovarian 92.1% | IGROV1 ovarian 94% | OVCAR-3 ovarian 108% | HS 578T breast 94% | NCI/ADR-RES ovarian 99%

CCCCOCCOCCOCc1cc2c(cc1Br)OCO2
active: A498 renal -60.6%
inactive: SK-MEL-2 melanoma 92% | EKVX NSCLC 104% | UO-31 renal 76.7% | TK-10 renal 96.3% | ACHN renal 98.8% | CAKI-1 renal 98.5% | CCRF-CEM leukemia 99.8% | MOLT-4 leukemia 92.3% | SR leukemia 100% | RPMI-8226 leukemia 99.2% | OVCAR-8 ovarian 97.8% | OVCAR-5 ovarian 95.5% | OVCAR-4 ovarian 105% | SK-OV-3 ovarian 96.5% | IGROV1 ovarian 89.6% | OVCAR-3 ovarian 111% | HS 578T breast 108% | NCI/ADR-RES ovarian 111%

O=C(/C=C/c1ccc(Cl)cc1)c1ccc(Br)cc1
active: A498 renal -44.1%
inactive: SK-MEL-2 melanoma 104% | EKVX NSCLC 97.2% | UO-31 renal 90% | TK-10 renal 81.2% | ACHN renal 104% | CAKI-1 renal 101% | CCRF-CEM leukemia 110% | MOLT-4 leukemia 97.7% | SR leukemia 71.4% | RPMI-8226 leukemia 28.1% | OVCAR-8 ovarian 103% | OVCAR-5 ovarian 91.8% | OVCAR-4 ovarian 92.5% | SK-OV-3 ovarian 100% | IGROV1 ovarian 88.2% | OVCAR-3 ovarian 100% | HS 578T breast 124% | NCI/ADR-RES ovarian 101%

CC(CNC(Cc1ccccc1)c1ccccc1)NC(Cc1ccccc1)c1ccccc1 (stereo not drawn)
active: SR leukemia -19.7% | RPMI-8226 leukemia -34.6%
inactive: SK-MEL-2 melanoma 73.3% | EKVX NSCLC 26.8% | UO-31 renal 37.6% | TK-10 renal 60.6% | ACHN renal 47.7% | CAKI-1 renal 15.6% | A498 renal 74.5% | CCRF-CEM leukemia 35.2% | MOLT-4 leukemia 14.9% | OVCAR-8 ovarian 49.5% | OVCAR-5 ovarian 46.3% | OVCAR-4 ovarian 31.7% | SK-OV-3 ovarian 81.7% | IGROV1 ovarian 39% | OVCAR-3 ovarian 47.3% | HS 578T breast 75.2% | NCI/ADR-RES ovarian 50%

O=C(Nc1cccc(Cl)c1)OCC(COC(=O)Nc1cccc(Cl)c1)(COC(=O)Nc1cccc(Cl)c1)[N+](=O)[O-]
active: MOLT-4 leukemia 4.15%
inactive: SK-MEL-2 melanoma 49.7% | EKVX NSCLC 28.3% | UO-31 renal 30.9% | TK-10 renal 53.7% | ACHN renal 39.8% | CAKI-1 renal 49.8% | A498 renal 21.1% | CCRF-CEM leukemia 21.4% | SR leukemia 22.4% | RPMI-8226 leukemia 19.5% | OVCAR-8 ovarian 44% | OVCAR-5 ovarian 89.1% | OVCAR-4 ovarian 30.8% | SK-OV-3 ovarian 64.8% | IGROV1 ovarian 42.3% | OVCAR-3 ovarian 20.6% | HS 578T breast 52.1% | NCI/ADR-RES ovarian 35.4%

COC(=O)[C@]12CC[C@@H](C)[C@H](C)[C@@H]1C1=CC[C@@H]3[C@@]4(C)C/C(=N\O)[C@H](O)[C@@]5(C)COC(=C45)C[C@@]3(C)[C@]1(C)CC2
active: SK-MEL-2 melanoma -91.3% | EKVX NSCLC -68.6% | UO-31 renal -85.6% | TK-10 renal -91.2% | ACHN renal -80.9% | CAKI-1 renal -80.7% | A498 renal -88.8% | CCRF-CEM leukemia -49% | MOLT-4 leukemia -62.9% | SR leukemia -39.2% | RPMI-8226 leukemia -41% | OVCAR-8 ovarian -78.3% | OVCAR-5 ovarian -75.4% | OVCAR-4 ovarian -79.1% | SK-OV-3 ovarian -91.9% | IGROV1 ovarian -58.4% | OVCAR-3 ovarian -98.1% | HS 578T breast -33.6% | NCI/ADR-RES ovarian -62.5%

COC(=O)c1cnc2c(c1)Oc1ccccc1-c1ccnn1-2
inactive: SK-MEL-2 melanoma 96.3% | EKVX NSCLC 92.1% | UO-31 renal 80.8% | TK-10 renal 95.3% | ACHN renal 101% | CAKI-1 renal 86.8% | A498 renal 90.4% | CCRF-CEM leukemia 94.9% | MOLT-4 leukemia 91.1% | SR leukemia 85% | RPMI-8226 leukemia 95% | OVCAR-8 ovarian 91.9% | OVCAR-5 ovarian 108% | OVCAR-4 ovarian 103% | SK-OV-3 ovarian 95.4% | IGROV1 ovarian 95.7% | OVCAR-3 ovarian 114% | NCI/ADR-RES ovarian 105%

COC(=O)[C@]12CC[C@@H](C)[C@H](C)[C@@H]1C1=CC[C@@H]3[C@@]4(C)CC(=O)[C@H](O)[C@@](C)(CO)[C@@H]4C(=O)C[C@@]3(C)[C@]1(C)CC2
inactive: TK-10 renal 22.1% | OVCAR-5 ovarian 50.7% | OVCAR-4 ovarian 13.8%
active: SK-MEL-2 melanoma -4.44% | EKVX NSCLC 3.1% | UO-31 renal -75.4% | ACHN renal -51.5% | CAKI-1 renal -66.4% | A498 renal -11.3% | CCRF-CEM leukemia -13.7% | MOLT-4 leukemia -31.8% | SR leukemia -51.3% | RPMI-8226 leukemia -32.2% | OVCAR-8 ovarian -8.97% | SK-OV-3 ovarian 3.85% | IGROV1 ovarian -27.7% | OVCAR-3 ovarian -27.3% | HS 578T breast -1.78% | NCI/ADR-RES ovarian -24.3%

CCN(CC)CCOC(=O)c1ccc(NC(=O)Nc2cccc(Cl)c2)cc1
active: CCRF-CEM leukemia -4.69%
inactive: SK-MEL-2 melanoma 94.7% | EKVX NSCLC 99.2% | UO-31 renal 92.5% | TK-10 renal 96.1% | ACHN renal 108% | CAKI-1 renal 96.8% | A498 renal 79.5% | MOLT-4 leukemia 84.9% | SR leukemia 96.5% | RPMI-8226 leukemia 103% | OVCAR-8 ovarian 97.6% | OVCAR-5 ovarian 105% | OVCAR-4 ovarian 107% | SK-OV-3 ovarian 102% | IGROV1 ovarian 105% | OVCAR-3 ovarian 97.6% | HS 578T breast 100% | NCI/ADR-RES ovarian 97.5%
